Laboratory results from ChEMBL document CHEMBL5724796, “Tm Shift (DSF) assay results for EUbOPEN Chemogenomics Library” (2024).

What follows are compounds tested against Casein kinase I isoform delta (Homo sapiens) (UniProt P48730). Conditions: Compound concentration 20.0 uM.
Casein kinase I isoform delta (Homo sapiens), sequence (P48730 whole entry, looked up, canonical isoform): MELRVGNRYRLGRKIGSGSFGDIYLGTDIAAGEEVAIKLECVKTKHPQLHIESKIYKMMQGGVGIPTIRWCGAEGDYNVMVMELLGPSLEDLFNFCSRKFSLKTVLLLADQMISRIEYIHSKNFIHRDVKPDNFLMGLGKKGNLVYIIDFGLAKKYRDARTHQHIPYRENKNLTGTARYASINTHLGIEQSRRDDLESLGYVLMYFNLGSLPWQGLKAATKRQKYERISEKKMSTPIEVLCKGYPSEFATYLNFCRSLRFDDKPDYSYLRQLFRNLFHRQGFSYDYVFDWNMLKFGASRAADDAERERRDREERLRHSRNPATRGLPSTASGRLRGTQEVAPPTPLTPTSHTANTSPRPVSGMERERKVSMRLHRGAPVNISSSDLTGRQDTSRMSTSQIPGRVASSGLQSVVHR

| SMILES | ΔTm [°C] |
| --- | --- |
| CCS(=O)(=O)N1CC(CC#N)(n2cc(-c3ncnc4[nH]ccc34)cn2)C1 | 1.28 |
| C[C@H]1CO[C@@H]2Cn3cc(C(=O)NCc4ccc(F)cc4F)c(=O)c(O)c3C(=O)N12 | -0.04 |
| CN(C)CCCNC(=O)c1ccc(-c2cc(O)c3ncccc3c2)cc1 | 0.58 |
| COC[C@H](NC(=O)c1ccn(S(C)(=O)=O)c1)C(=O)Nc1nc(-c2cccc(-c3ccn(C)n3)c2)cs1 | 0.35 |
| Cc1c(Nc2ccc(S(=O)(=O)N3CCN(C)CC3)cc2F)nc2ccc(-c3cnn(C4CC4)c3)cn2c1=O | -0.28 |
| COc1cc(C(=O)NCC2(N(C)C)CCCC2)cc(OC)c1OCc1ccccc1 | -0.21 |
| COc1ccc(-c2ccc(-c3cn(C(=O)N4CCCCC4c4ccccc4)nn3)cc2)cc1 (stereo not drawn) | -0.53 |
| OC[C@H]1O[C@@H](c2ccc(Cl)c(Cc3ccc(O[C@H]4CCOC4)cc3)c2)[C@H](O)[C@@H](O)[C@@H]1O | -0.33 |
